# Laboratory results from PubChem BioAssay (Tox21).
# Where “and” joins values, the source holds several entries; their conditions need not be identical. Equal values may be shown once. Inconclusive results are not listed. Entries that show only a call come without a potency. Some compounds were tested as several samples or in several runs, with calls that do not always agree. Calls of active or inactive are those of the source. Unless noted, calls come from the whole dose curve.
# What was measured:
# [1] = Nuclear factor erythroid 2-related factor 2/antioxidant responsive element (Nrf2/ARE) small molecule agonists: qHTS cell viability counter screen in human keratinocytes (AID 1919968; active = well fitted curve in the direction sought with a large enough effect in the repeat runs; an effect the other way counts as inactive or inconclusive; note: nearly all actives have a fitted effect of over 55% in size; note: potency is the fitted concentration of half-maximal effect)
# Summary of the method: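 Viability counter-screen: KeratinoSens reporter cells, DMSO-delivered compounds, 23 h at 37 C, CellTiter-Fluor fluorescence.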
# [2] = Nuclear factor erythroid 2-related factor 2/antioxidant responsive element (Nrf2/ARE) small molecule agonists: luciferase reporter gene qHTS assay in human keratinocytes (AID 1919969); note: nearly all actives have a fitted effect of over 35% in size; note: potency is the fitted concentration of half-maximal effect
# [3] = molecular target: Gonadotropin-releasing hormone receptor (Homo sapiens) (UniProt P30968); test: Human gonadotropin-releasing hormone receptor (GnRHR) small molecule agonists, calcium flux assay in GnRHR-HEK293 cells (AID 1920063); note: nearly all actives have a fitted effect of over 35% in size
# Summary of the method: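 Tox21-format agonist screen using human GnRHR-expressing HEK293 cells and a fluorescent calcium dye; kinetic 3-min fluorescence reading after compound addition, 15-point concentration series run in triplicate.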
# [4] = molecular target: KiSS-1 receptor (Homo sapiens) (UniProt Q969F8); test: Human kisspeptin (KISS1R) small molecule agonists, calcium flux assay in KISS1R-HEK293 cells (AID 1920064; active = well fitted curve in the direction sought with a large enough effect in the repeat runs; an effect the other way counts as inactive or inconclusive)
# Summary of the method: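 Intracellular calcium mobilization in KISS1R-HEK293 cells was recorded by fluorescence (Ex/Em 480/540) for 3 min following compound addition to cells pre-loaded 1 h with calcium dye.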
# [5] = G protein-coupled receptor (GPCR) small molecule agonists, calcium flux assay: HEK293 wild type cell line counter screen (AID 1920065)
# Summary of the method: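 In this agonist-mode screen, ATP is the positive control and DMSO the vehicle. Cells grow 18 h before a 1 h dye incubation at 37 C; signal is taken at Ex/Em 480/540 over 3 min.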
# [6] = p53 small molecule agonists, cell-based qHTS assay with human liver microsomes (AID 1963577)
# Summary of the method: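 Compounds act here after metabolic activation: human liver microsomes and NADPH, both at 0.5 mg/mL final, were co-added to p53RE-bla cells. Incubation ran 16 h at 37 C, followed by LiveBLAzer detection.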
# [7] = p53 small molecule agonists, cell-based qHTS assay with rat liver microsomes (AID 1963578)
# Summary of the method: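 Read-out is beta-lactamase reporter fluorescence (LiveBLAzer, 2 h, room temperature, dark) in p53RE-bla cells treated 16 h at 37 C with compound, rat liver microsomes and NADPH, both 0.5 mg/mL final.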
# [8] = p53 small molecule agonists, cell-based qHTS assay with human liver microsomes: qHTS cell viability counter screen (AID 1963579); note: nearly all actives have a fitted effect of over 45% in size
# Summary of the method: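 Cells carrying the p53 response-element beta-lactamase reporter are treated for 16 h at 37 C with test compounds in the presence of human liver microsomes and NADPH (both 0.5 mg/mL final); ATP-based CellTiter-Glo luminescence then reports viability.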
# [9] = p53 small molecule agonists, cell-based qHTS assay: qHTS cell viability counter screen (AID 1963581); note: nearly all actives have a fitted effect of over 45% in size; note: potency is the fitted concentration of half-maximal effect
# Summary of the method: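 Compounds are pinned onto HCT-116 p53RE-bla cells and left 16 h at 37 C. Following the reporter FRET read, ATP is quantified by CellTiter-Glo luminescence after 30 min at room temperature.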
# [10] = p53 small molecule agonists, cell-based qHTS assay (AID 1963582; active = well fitted activation curve with a large enough effect in the signal ratio in the repeat runs, not every such curve was filed as active; the % refers to the signal ratio)
# Summary of the method: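 Agonist activity was scored from beta-lactamase FRET fluorescence in p53RE-bla cells treated 16 h at 37 C with compounds in DMSO, substrate incubation being 2 h at room temperature.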
# [11] = molecular target: 5-hydroxytryptamine receptor 2A (Homo sapiens) (UniProt P28223); test: 5-hydroxytryptamine receptor 2A (HTR2A) small molecule antagonists, cell-based qHTS assay (AID 1963586); note: nearly all actives have a fitted effect of over 45% in size
# Summary of the method: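 Antagonist-mode intracellular calcium assay: DOI (4 nM) added after 5 min compound pre-incubation at room temperature to dye-loaded HTR2A-CHO cells. Fluorescence followed for 3 min, sampled every second.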
# [12] = molecular target: 5-hydroxytryptamine receptor 2A (Homo sapiens) (UniProt P28223); test: 5-hydroxytryptamine receptor 2A (HTR2A) small molecule agonists, cell-based qHTS assay (AID 1963587); note: nearly all actives have a fitted effect of over 30% in size
# Summary of the method: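 Kinetic calcium-flux fluorescence (2 min, 1 sec intervals) after compound addition in agonist mode. HTR2A-CHO cells were cultured 18 h, then dye-loaded 1 h at 37 C.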
# [13] = molecular target: Muscarinic acetylcholine receptor M1 (Homo sapiens) (UniProt P11229); test: Cholinergic receptor muscarinic 1 (CHRM1) small molecule antagonists, cell-based qHTS assay (AID 1963588); note: nearly all actives have a fitted effect of over 40% in size
# Summary of the method: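 CHRM1-CHO calcium-flux assay, antagonist mode. Cells were seeded 18 h, dye-loaded 1 h at 37 C and given compound for 5 min at RT, then acetylcholine was added at 50nM. FDSS fluorescence was read 3 min; 15 concentrations, three runs.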
# [14] = molecular target: Muscarinic acetylcholine receptor M1 (Homo sapiens) (UniProt P11229); test: Cholinergic receptor muscarinic 1 (CHRM1) small molecule agonists, cell-based qHTS assay (AID 1963589); note: nearly all actives have a fitted effect of over 35% in size
# Summary of the method: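 Stable CHRM1-CHO cells (human receptor) were incubated 18 h, dye-loaded for 1 h at 37 C and exposed to test compounds for agonist activity, with calcium-dependent fluorescence followed kinetically.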
# [15] = cAMP Responsive Elements (CRE) small molecule agonists, cell-based qHTS assay (AID 1963590)
# Summary of the method: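 FRET-based beta-lactamase readout (LiveBLAzer B/G, 2 h RT) quantified CRE activation in HEK 293T CRE-bla cells after 3 h treatment with DMSO-dissolved compounds.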
# [16] = cAMP Responsive Elements (CRE) small molecule antagonists, cell-based qHTS assay (AID 1963591; active = well fitted inhibition curve with a large enough effect in the signal ratio in the repeat runs, not every such curve was filed as active; the % refers to the signal ratio)
# Summary of the method: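 qHTS in CRE-bla HEK 293T cells: compound in DMSO, then 0.25 uM NKH477 (final), 3 h at 37 °C/5% CO2; beta-lactamase FRET read-out after 2 h substrate incubation.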
# [17] = molecular target: Beta-2 adrenergic receptor (Homo sapiens) (UniProt P07550); test: Adrenergic beta2 receptor (ADRB2) small molecule antagonists, cell-based qHTS assay (AID 1963592); note: series mostly up to about 92 µM; nearly all actives have a fitted effect of over 50% in size
# Summary of the method: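 Cells (CHO, stable ADRB2 overexpression) incubated 18-20hr at 37C; compounds added from DMSO; agonist mix (1nM isoproterenol, 100uM IBMX, 25uM Ro-20-1724) added; 0.5hr RT; d2-cAMP and anti-cAMP-cryptate added; 1hr RT; 665/615 nm read.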
# [18] = molecular target: D(2) dopamine receptor (Homo sapiens) (UniProt P14416); test: Dopamine D2 receptor (DRD2) small molecule agonists, cell-based qHTS assay (AID 1963594); note: nearly all actives have a fitted effect of over 35% in size
# Summary of the method: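 cAMP accumulation in DRD2-HEK293 cells measured by HTRF after 1 h detection; compounds added 10 min before NKH477 (200nM […]) forskolin-analogue stimulation, 30 min at room temperature, with Ro20-1724 present at 0.1 mM final.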
# [19] = molecular target: D(2) dopamine receptor (Homo sapiens) (UniProt P14416); test: Dopamine D2 receptor (DRD2) small molecule antagonists, cell-based qHTS assay (AID 1963595; active = well fitted inhibition curve with a large enough effect in the signal ratio in the repeat runs, with a control signal flat; the % refers to the signal ratio; note: potency is the fitted concentration of half-maximal effect)
# Summary of the method: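 In this cell-based antagonist screen, compounds act for 10 min at room temperature before a 30 min challenge with 12 nM quinpirole and 200 nM NKH477. cAMP is quantified by HTRF competition in DRD2-HEK293 cells containing 0.1 mM Ro20-1724.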
# [20] = p53 small molecule agonists, cell-based qHTS assay with rat liver microsomes: qHTS cell viability counter screen (AID 1963580); note: nearly all actives have a fitted effect of over 45% in size
# Summary of the method: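 HCT-116 p53RE-bla, 4,000 cells/well, 5 h pre-incubation; cpd + rat liver microsomes 0.5 mg/mL + NADPH 0.5 mg/mL (final); 16 h, 37 C; CellTiter-Glo, 30 min RT; luminescence.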
# Sequence of Muscarinic acetylcholine receptor M1 (Homo sapiens) (P11229 whole entry, looked up): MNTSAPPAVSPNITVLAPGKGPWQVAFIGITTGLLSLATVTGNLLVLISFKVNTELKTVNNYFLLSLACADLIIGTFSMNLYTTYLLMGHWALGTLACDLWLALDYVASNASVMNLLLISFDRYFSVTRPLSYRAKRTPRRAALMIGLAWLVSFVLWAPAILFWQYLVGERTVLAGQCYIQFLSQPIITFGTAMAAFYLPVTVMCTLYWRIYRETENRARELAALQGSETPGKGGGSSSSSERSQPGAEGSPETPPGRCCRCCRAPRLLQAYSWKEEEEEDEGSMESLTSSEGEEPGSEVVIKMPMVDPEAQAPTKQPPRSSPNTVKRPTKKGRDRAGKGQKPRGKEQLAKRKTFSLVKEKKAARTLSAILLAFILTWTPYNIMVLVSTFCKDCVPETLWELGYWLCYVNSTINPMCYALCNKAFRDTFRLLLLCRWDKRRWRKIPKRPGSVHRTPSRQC
# Sequence of KiSS-1 receptor (Homo sapiens) (Q969F8 whole entry, looked up): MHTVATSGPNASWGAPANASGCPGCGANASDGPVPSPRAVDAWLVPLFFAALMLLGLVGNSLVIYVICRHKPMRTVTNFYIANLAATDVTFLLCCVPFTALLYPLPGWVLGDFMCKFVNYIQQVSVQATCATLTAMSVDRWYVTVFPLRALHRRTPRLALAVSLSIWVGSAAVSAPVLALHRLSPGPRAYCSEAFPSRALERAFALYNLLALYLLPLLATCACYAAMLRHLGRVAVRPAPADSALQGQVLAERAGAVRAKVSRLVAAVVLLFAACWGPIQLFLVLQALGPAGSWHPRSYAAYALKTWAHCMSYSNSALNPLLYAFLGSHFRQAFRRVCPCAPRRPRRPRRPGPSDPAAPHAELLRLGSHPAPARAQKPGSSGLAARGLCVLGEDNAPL
# Sequence of Gonadotropin-releasing hormone receptor (Homo sapiens) (P30968 whole entry, looked up): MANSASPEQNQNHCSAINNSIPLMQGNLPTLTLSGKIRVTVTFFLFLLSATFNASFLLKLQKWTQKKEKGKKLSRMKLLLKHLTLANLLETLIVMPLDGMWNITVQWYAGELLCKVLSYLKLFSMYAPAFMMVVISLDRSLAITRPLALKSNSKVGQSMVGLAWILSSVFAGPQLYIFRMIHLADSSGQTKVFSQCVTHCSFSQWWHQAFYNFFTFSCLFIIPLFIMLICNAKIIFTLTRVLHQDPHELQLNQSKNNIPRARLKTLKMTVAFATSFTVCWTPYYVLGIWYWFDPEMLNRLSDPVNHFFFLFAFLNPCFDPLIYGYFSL
# Sequence of D(2) dopamine receptor (Homo sapiens) (P14416 whole entry, looked up): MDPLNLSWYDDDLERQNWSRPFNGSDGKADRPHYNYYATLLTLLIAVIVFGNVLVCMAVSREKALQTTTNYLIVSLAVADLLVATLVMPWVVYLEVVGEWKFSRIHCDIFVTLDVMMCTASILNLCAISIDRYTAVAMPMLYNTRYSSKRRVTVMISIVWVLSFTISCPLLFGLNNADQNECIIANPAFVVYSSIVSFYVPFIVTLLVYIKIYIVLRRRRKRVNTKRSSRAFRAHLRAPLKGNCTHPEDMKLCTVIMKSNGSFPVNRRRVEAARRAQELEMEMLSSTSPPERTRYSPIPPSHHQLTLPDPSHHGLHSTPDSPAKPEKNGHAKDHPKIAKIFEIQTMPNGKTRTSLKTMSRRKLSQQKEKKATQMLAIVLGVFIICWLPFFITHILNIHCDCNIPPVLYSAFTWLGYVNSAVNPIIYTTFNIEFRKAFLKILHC
# Sequence of 5-hydroxytryptamine receptor 2A (Homo sapiens) (P28223 whole entry, looked up): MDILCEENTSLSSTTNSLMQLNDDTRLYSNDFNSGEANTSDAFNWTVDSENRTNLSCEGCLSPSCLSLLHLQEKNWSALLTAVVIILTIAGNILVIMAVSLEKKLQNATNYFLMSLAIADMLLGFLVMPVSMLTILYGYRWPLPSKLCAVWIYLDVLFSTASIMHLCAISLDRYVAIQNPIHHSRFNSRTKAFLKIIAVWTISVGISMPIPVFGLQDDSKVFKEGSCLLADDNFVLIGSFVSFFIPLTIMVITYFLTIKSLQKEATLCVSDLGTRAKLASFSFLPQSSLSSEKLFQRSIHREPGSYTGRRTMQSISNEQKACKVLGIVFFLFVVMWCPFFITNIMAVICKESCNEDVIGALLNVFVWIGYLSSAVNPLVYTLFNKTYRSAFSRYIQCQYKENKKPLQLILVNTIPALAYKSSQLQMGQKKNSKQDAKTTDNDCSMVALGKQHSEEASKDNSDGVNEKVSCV
# Sequence of Beta-2 adrenergic receptor (Homo sapiens) (P07550 whole entry, looked up): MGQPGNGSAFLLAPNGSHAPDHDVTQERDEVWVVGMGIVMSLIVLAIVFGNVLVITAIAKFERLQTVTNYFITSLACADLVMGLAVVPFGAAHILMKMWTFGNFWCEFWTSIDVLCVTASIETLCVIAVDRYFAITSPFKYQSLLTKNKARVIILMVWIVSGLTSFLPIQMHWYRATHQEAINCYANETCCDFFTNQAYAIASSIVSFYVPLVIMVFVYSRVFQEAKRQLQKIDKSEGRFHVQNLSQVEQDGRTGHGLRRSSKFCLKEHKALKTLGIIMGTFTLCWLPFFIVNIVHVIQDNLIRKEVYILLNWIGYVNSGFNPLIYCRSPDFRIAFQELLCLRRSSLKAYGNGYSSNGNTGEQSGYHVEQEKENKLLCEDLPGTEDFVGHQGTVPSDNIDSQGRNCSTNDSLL
SMILES,Potency [1],Potency [2],Potency [3],Potency [4],Potency [5],Potency [6],Potency [7],Potency [8],Potency [9],Potency [10],Potency [11],Potency [12],Potency [13],Potency [14],Potency [15],Potency [16],Potency [17],Potency [18],Potency [19],Potency [20]
CSc1nnc(C(C)(C)C)c(=O)n1N,inactive,inactive,inactive,inactive,inactive,inactive,inactive,inactive,inactive,inactive,inactive,inactive,inactive,inactive,inactive,inactive,inactive,inactive,inactive,–
CCCN(CCC)N=O,inactive,inactive,inactive,inactive,inactive,inactive,inactive,inactive,–,inactive,inactive,inactive,inactive,inactive,inactive,inactive,–,inactive,–,inactive
CN(C)[C@@H]1C(=O)C(C(N)=O)=C(O)[C@@]2(O)C(=O)C3=C(O)c4c(O)cccc4[C@@](C)(O)[C@H]3C[C@@H]12,inactive,inactive,inactive,inactive,inactive,inactive,inactive,inactive,inactive,inactive,inactive,inactive,inactive,inactive,inactive,inactive,inactive,inactive,inactive,–
O=Cc1ccccc1,inactive,inactive,inactive,inactive,inactive,inactive,inactive,inactive,–,–,inactive,inactive,inactive,inactive,inactive,inactive,inactive,–,inactive,inactive
C[C@@H]1CN(C2CCC(C#N)(c3ccc(F)cc3)CC2)CC[C@]1(C(=O)O)c1ccccc1 (some centres undefined),inactive,inactive,inactive,inactive,inactive,inactive,inactive,inactive,–,inactive,inactive,inactive,inactive,inactive,inactive,–,inactive,inactive,–,inactive
CCOP(OCC)OCC,inactive,inactive,inactive,inactive,inactive,inactive,inactive,–,inactive,inactive,inactive,–,inactive,inactive,inactive,inactive,inactive,inactive,inactive,–
C=CC(=O)OCC(CC)(COC(=O)C=C)COC(=O)C=C,6.28 µM (active) and 12.2 µM (active),2.8 µM (active) and 6.11 µM (active),inactive,inactive,inactive,inactive,inactive,–,26.4 µM (active),–,inactive,inactive,inactive,inactive,–,–,–,–,inactive and 48.6 µM (active),–
